Measured values: PubChem BioAssay
For some assays here: Measured potencies and affinities stand elsewhere. Activity calls are given as the source filed them.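 Rule for the calls, unless noted: active = primary screen active and over 50% activation in each of two duplicate runs; inactive = the rest.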

Experiments:
[1] = tested on: TRPC4 beta (transient receptor potential cation channel C4), mouse; assay: activators of mouse TRPC4 channel, confirmation, cell-based, Fluo4 calcium, HEK293 TRPC4beta/mu-opioid, duplicates, 10 µM (AID 2426;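 active = fluorescence ratio normalized to control raised more than 50% in primary screen plus both repeat runs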); details: Fluo4 calcium fluorescence, at 10 µM; hits give high values
[2] = tested on: transient receptor potential cation channel C4 beta (TRPC4), mouse; assay: activators of mouse TRPC4 channel, confirmation, cell-based, second round, Fluo4, HEK293 TRPC4beta/mu-opioid, 1 µM (AID 2461); details: Fluo4 calcium fluorescence, at 1 µM; hits give high values
[3] = tested on: TRPC4 (transient receptor potential cation channel C4 beta), mouse; assay: positive allosteric modulators of mouse TRPC4, confirmation, cell-based, second round, Fluo-4, HEK293 TRPC4beta/mu-opioid, 1 µM (AID 2554;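 active = primary screen hit whose fluorescence ratio, in both repeats, exceeds the weak agonist control mean by 3 SD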); details: DAMGO EC20, Fluo-4 calcium flux, at 1 µM; hits give high values
[4] = tested on: TRPC4 beta (transient receptor potential cation channel C4), mouse; assay: positive allosteric modulators of mouse TRPC4, confirmation, cell-based, Fluo-4, HEK293 TRPC4beta/mu-opioid (AID 2555;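 active = primary screen hit whose calcium fluorescence ratio, in both repeats, exceeds the weak agonist control mean by 3 SD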); details: DAMGO EC20, Fluo-4 calcium flux, at 10 µM; hits give high values
[5] = target: Short transient receptor potential channel 4 (Mus musculus) (UniProt Q9QUQ5); assay: inhibitors of mouse TRPC4 channel, confirmation, cell-based, Fluo4, HEK293 TRPC4beta/mu-opioid (AID 2636;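 active = calcium signal cut by more than 3 SD below the full-agonist control yet still positive, in both repeats and the earlier primary screen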); details: DAMGO, Fluo4 calcium flux, at 10 µM; hits give high values
Short transient receptor potential channel 4 (Mus musculus), sequence (Q9QUQ5 whole entry, looked up): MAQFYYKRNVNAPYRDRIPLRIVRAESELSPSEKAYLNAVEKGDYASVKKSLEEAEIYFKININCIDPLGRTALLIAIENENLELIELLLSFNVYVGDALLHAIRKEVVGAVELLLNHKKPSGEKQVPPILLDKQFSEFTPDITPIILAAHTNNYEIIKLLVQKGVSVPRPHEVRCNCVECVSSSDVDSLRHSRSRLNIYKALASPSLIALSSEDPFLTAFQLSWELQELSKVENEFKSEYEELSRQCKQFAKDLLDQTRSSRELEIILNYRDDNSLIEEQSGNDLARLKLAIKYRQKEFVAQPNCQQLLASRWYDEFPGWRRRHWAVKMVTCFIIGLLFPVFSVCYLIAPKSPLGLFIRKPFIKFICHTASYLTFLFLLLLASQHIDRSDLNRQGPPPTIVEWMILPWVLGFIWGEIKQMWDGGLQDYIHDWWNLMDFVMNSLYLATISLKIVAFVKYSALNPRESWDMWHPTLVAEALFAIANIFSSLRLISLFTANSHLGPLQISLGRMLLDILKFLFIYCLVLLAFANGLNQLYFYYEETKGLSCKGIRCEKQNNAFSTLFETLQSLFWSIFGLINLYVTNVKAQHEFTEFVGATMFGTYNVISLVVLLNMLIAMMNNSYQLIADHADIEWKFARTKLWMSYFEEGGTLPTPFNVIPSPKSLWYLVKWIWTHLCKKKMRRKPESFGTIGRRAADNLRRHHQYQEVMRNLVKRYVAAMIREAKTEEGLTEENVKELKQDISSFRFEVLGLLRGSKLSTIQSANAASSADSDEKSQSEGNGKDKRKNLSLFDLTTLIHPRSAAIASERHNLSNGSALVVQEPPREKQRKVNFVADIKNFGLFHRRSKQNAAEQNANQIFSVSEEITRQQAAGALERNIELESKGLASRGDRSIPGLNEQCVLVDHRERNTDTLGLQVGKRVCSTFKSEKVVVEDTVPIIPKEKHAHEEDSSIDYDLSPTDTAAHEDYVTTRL

[6] = target: Short transient receptor potential channel 4 (Mus musculus) (UniProt Q9QUQ5); assay: inhibitors of mouse TRPC4 channel, confirmation, cell-based, second round, Fluo4, HEK293 TRPC4beta/mu-opioid, 1 µM (AID 2637;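 active = calcium signal ratio cut to more than 3 SD under the fully stimulated control mean yet still positive, in both repeats and the primary screen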); details: Fluo4 calcium flux, DAMGO, at 1 µM; hits give high values
[7] = target: Short transient receptor potential channel 4 (Mus musculus) (UniProt Q9QUQ5); assay: mouse TRPC4 channel activators, dose response, cell-based, HEK293 TRPC4/mu-opioid, Fluo-4 calcium (AID 434937;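 active = primary screen activator hit with a dose response curve and TRPC4 channel activation at any tested dose; inactive = no activation, no dose response, or not a primary hit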)
[8] = target: Short transient receptor potential channel 4 (Mus musculus) (UniProt Q9QUQ5); assay: TRPC4 positive allosteric modulators, dose response, cell-based, HEK293 TRPC4/mu-opioid, Fluo-4 calcium, EC20 DAMGO (AID 434941;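 active = earlier screen potentiator hit that boosts the TRPC4 ion channel at some dose, with a dose response; inactive = no potentiation, no dose response, or not a prior hit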;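 note: calcium entry triggered by an EC20 dose of DAMGO at the co-expressed mu-opioid receptor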)
[9] = target: Short transient receptor potential channel 4 (Mus musculus) (UniProt Q9QUQ5); assay: mouse TRPC4 channel inhibitors, dose response, cell-based, HEK293 TRPC4/mu-opioid, Fluo-4 calcium (AID 434942;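 active = primary screen inhibitor hit that blocks the TRPC4 channel at some tested dose, yielding a dose curve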)
[10] = target: Short transient receptor potential channel 6 (Mus musculus) (UniProt Q61143); assay: inhibition of mouse TRPC6 channel, confirmation, selectivity assay for TRPC4 inhibitor project, cell-based, HEK293, membrane potential dye, duplicate (AID 434948;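 active = active in primary screen and both duplicates, each dropping signal beyond three positive-control SD with fluorescence still positive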); details: HEK293 TRPC6, membrane potential dye fluorescence, at 10 µM, stimulated with maximal-effect acetylcholine; hits give high values
Short transient receptor potential channel 6 (Mus musculus), sequence (Q61143 whole entry, looked up): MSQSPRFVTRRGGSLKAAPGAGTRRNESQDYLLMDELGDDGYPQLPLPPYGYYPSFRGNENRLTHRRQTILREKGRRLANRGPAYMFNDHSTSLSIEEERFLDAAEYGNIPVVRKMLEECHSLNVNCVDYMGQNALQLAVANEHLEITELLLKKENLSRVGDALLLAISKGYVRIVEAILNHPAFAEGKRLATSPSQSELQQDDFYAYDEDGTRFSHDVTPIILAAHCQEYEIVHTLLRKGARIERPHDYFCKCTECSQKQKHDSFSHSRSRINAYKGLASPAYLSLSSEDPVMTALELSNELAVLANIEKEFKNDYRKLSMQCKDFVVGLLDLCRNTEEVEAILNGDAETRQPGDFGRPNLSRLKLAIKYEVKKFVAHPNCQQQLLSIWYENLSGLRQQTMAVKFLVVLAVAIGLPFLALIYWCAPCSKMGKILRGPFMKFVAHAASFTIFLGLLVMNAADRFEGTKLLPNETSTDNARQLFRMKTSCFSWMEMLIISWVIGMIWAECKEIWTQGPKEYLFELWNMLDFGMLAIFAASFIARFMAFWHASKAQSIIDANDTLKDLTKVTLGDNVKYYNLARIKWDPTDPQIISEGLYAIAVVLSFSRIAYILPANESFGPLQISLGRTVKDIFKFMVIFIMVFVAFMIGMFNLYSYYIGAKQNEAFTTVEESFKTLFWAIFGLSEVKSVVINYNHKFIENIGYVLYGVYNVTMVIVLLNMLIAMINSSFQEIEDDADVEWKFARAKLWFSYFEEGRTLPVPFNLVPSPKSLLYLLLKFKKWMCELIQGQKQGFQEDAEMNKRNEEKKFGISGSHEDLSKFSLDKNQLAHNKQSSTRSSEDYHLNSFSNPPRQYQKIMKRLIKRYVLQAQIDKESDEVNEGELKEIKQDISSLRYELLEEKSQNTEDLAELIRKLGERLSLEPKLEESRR

[11] = target: Short transient receptor potential channel 6 (Mus musculus) (UniProt Q61143); assay: activation of mouse TRPC6 channel, confirmation, selectivity assay for TRPC4 activator project, cell-based, HEK293, membrane potential dye, duplicate (AID 434950;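 active = membrane potential signal rise above negative control mean plus 3 SD in both duplicates, also active in the earlier TRPC4 screen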); details: HEK293 TRPC6, membrane potential fluorescence, at 10 µM; hits give high values
[12] = target: Short transient receptor potential channel 6 (Mus musculus) (UniProt Q61143); assay: TRPC6 potentiation by TRPC4 potentiator hits, confirmation, selectivity assay for TRPC4 potentiator project, HEK293 cells, membrane potential dye, duplicate (AID 434952;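 active = compound raising the membrane signal above positive-control mean plus 3 SD in both repeats, and a primary screen hit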); details: HEK293 TRPC6, membrane potential dye fluorescence, at 10 µM, maximal acetylcholine added after compound; hits give high values
[13] = target: Short transient receptor potential channel 4 (Mus musculus) (UniProt Q9QUQ5); assay: calcium flux activators in TRPC4/5HT1a cells, counter-screen for TRPC4 activator project, cell-based, second counter screen, HEK293 TRPC4/5HT1a, Fluo-4 (AID 434977;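 active = calcium signal rise above buffer-control mean plus 5 SD in both duplicates, and also a hit in the primary screen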); details: Fluo-4 calcium flux, at 10 µM; hits give high values
[14] = calcium flux inhibitors in TRPC4/5HT1a cells, confirmation, counter-screen for TRPC4 inhibitor project, cell-based, second counter screen, HEK293 TRPC4/5HT1a, Fluo-4 (AID 434978;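 active = primary screen active whose calcium signal fell more than 3 SD beyond the full-serotonin control mean in both duplicate plates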;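 for outcome: serotonin given first at submaximal then at maximal dose after compound preincubation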); details: Fluo-4 calcium flux, at 10 µM, serotonin added to trigger calcium flux; hits give high values
[15] = tested on: TRPC4 (mouse), co-expressed with 5HT1a in HEK293; assay: calcium flux potentiators in TRPC4/5HT1a cells, confirmation, counter-screen for TRPC4 potentiator project, cell-based, second counter screen, HEK293 TRPC4/5HT1a, Fluo-4 (AID 434979;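 active = signal rise over 3 SD above mean of control wells given weak agonist, in both repeats and first screen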); details: Fluo-4 calcium flux, at 10 µM, serotonin added at its EC20 dose; hits give high values
[16] = calcium flux activation in mu-opioid HEK293 cells, confirmation, counter-screen for TRPC4 activator project, cell-based, HEK293 mu-opioid receptor line (AID 449723;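 active = hit in primary screen, with calcium signal over 5 SD above buffer well mean in both duplicates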;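 note: counter screen cells carry the mu-opioid receptor alone and lack TRPC4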); details: Fluo-4 calcium fluorescence, at 10 µM; hits give high values
[17] = calcium flux enhancement in mu-opioid HEK293 cells, confirmation, counter-screen for TRPC4 allosteric potentiator project, cell-based, HEK293 mu-opioid receptor line (AID 449724;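 active = calcium signal rise more than 3 SD above the low-dose agonist control mean, in both duplicate plates and the primary screen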); details: Fluo-4 calcium flux, at 10 µM, compound added before EC20 DAMGO stimulus; hits give high values

Structure (SMILES) | outcome [1] | outcome [2] | outcome [3] | outcome [4] | outcome [5] | outcome [6] | outcome [7] | outcome [8] | outcome [9] | outcome [10] | outcome [11] | outcome [12] | outcome [13] | outcome [14] | outcome [15] | outcome [16] | outcome [17] | inhibition [14] | potentiation [3] | potentiation [15]
CCCCC(=O)Nc1cccc2c1C(=O)N(c1ccccc1)C2=O | inactive | inactive | inactive | inactive | inactive | inactive | inactive | inactive | inactive | inactive | inactive | inactive | inactive | inactive | inactive | inactive | inactive | – | – | –
CCCCc1nc(N2CCOCC2)c(C#N)c2c1CCCC2 | inactive | inactive | inactive | inactive | inactive | inactive | inactive | inactive | inactive | inactive | inactive | inactive | inactive | – | inactive | inactive | inactive | 36.5% (active) | – | –
CN(C)CCCSc1nc(-c2ccccc2)nc2c1CCC2 | inactive | inactive | – | inactive | inactive | inactive | inactive | inactive | inactive | inactive | inactive | inactive | inactive | inactive | inactive | inactive | inactive | – | 8% (active) | –
Cc1ccc(NC(=O)c2cc(N3C(=O)C=CC3=O)ccc2N2CCOCC2)cc1Cl | inactive | inactive | inactive | inactive | inactive | inactive | inactive | inactive | inactive | inactive | inactive | inactive | inactive | inactive | inactive | inactive | inactive | – | – | –
CC(NC(=O)c1ccccc1NC(=O)CN1CCc2ccccc2C1)c1ccccc1 (centres undefined) | inactive | inactive | inactive | inactive | inactive | inactive | inactive | inactive | inactive | inactive | inactive | inactive | inactive | inactive | – | inactive | inactive | – | – | 20.3% (active)
COC(=O)c1cc(N2CCN(C)CC2)nc2ccccc12 | inactive | inactive | inactive | inactive | inactive | inactive | inactive | inactive | inactive | inactive | inactive | inactive | inactive | inactive | inactive | inactive | inactive | – | – | –
O=C(O)c1ccc(NC(=O)c2cn(-c3ccccc3)nc2-c2ccc(Br)cc2)cc1 | inactive | inactive | inactive | inactive | inactive | inactive | inactive | inactive | inactive | inactive | inactive | inactive | inactive | inactive | inactive | inactive | inactive | – | – | –
